{"source": "PubChem BioAssay (NCI)", "note": "Compounds without any hit were thinned out: in the full panel of roughly 83,000, 20% have a hit.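 Activity criterion: percent growth below 10, measured after cells in 96-well plates were exposed to a single compound concentration for 48 hours.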 The source made the active and inactive calls."}
{"system": "HS 578T breast", "assay": "NCI-60 one-dose screen, 48 h (100 = growth as untreated, 0 = no growth, -100 = all killed)", "details": "10 µM unless noted"}
{"compound": "COc1c(F)ccc(C(=O)Nc2ccc3nc(NC(=O)C4CCCN(S(=O)(=O)c5ccc(Br)s5)C4)sc3c2)c1F", "note": "(stereo not drawn)", "growth": "58.8% (inactive)"}
{"compound": "Cc1ccc(-c2nc(Nc3ccccc3S(N)(=O)=O)c3ccccc3n2)cc1", "growth": "76.8% (inactive)"}
{"compound": "COc1ccc(/C=C/c2n(Cc3ccc4ccccc4c3)c3ccccc3[n+]2Cc2ccc3ccccc3c2)cc1", "growth": "-59.3% (active)"}
{"compound": "C#CCOc1cc(N(CC)CC)ccc1C(C(=O)NC(C)(C)C)N(C(=O)C1CCc2cc(F)ccc2O1)c1ccc(Br)cc1", "note": "(stereo not drawn)", "growth": "88.3% (inactive)"}
{"compound": "COC(=O)/C=C/c1cccc2c1C(=O)NC(C)(c1cc3ccccc3oc1=O)N2", "note": "(stereo not drawn)", "growth": "72% (inactive)"}
{"compound": "O=C(COc1ccc2c(c1)CCCC(=O)N2)NCc1ccccc1", "growth": "94.2% (inactive)"}
{"compound": "COc1ccc(Cc2nn(CC(=O)N/N=C/c3ccc(F)cc3)c(=O)c3c(C)noc23)cc1", "growth": "23.1% (inactive)"}
{"compound": "CCCSc1nc(NCCc2c[nH]c3ccccc23)c(C#N)c(-c2ccc(F)cc2)n1", "growth": "34.9% (inactive)"}
{"compound": "O=C(O)Cn1c(O)c(/C=C2/C=c3cc4c(cc3=NC2=O)OCCO4)sc1=S", "growth": "107% (inactive)"}
{"compound": "COc1ccc(C(=O)/C=C/c2ccc(OCc3ccc(F)cc3)c(OC)c2)cc1OC", "growth": "84.7% (inactive)"}
{"compound": "Cn1cc(-c2cc(N)n3nc(-c4c[nH]c5ccccc45)cc3n2)c2cc(Br)cnc21", "growth": "-17.5% (active)"}
{"compound": "CC(=O)/C=C/c1cccc2c1C(=O)NC(C)(c1cc3cc(Br)ccc3oc1=O)N2", "note": "(stereo not drawn)", "growth": "46.6% (inactive)"}
{"compound": "CCN(CC)c1ccc(/C=N/Nc2nc(-c3ccc(Br)cc3)cs2)c(O)c1", "growth": "102% (inactive)"}
